Source: PubChem BioAssay (NCI)
This is part of a sample that, as a whole, favours compounds with a hit. Of some 83,000 tested, about 20% had one in any assay.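 Cells were grown in 96-well plates and exposed to the test compound at a single concentration for 48 hours; results are reported as percent growth, with values below 10 considered active.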 A number with no mark means an inactive call. The source made the active and inactive calls.

Key:
Test in all cases: NCI-60 one-dose screen, 48 h (100 = growth as untreated, 0 = no growth, -100 = all killed)
Conditions in all cases: 10 µM unless noted
NCI-H23 lung = tested on: NCI-H23 lung
NCI-H226 lung = tested on: NCI-H226 lung
NCI-H322M lung = tested on: NCI-H322M lung
HOP-62 NSCLC = tested on: HOP-62 NSCLC
NCI-H460 lung = tested on: NCI-H460 lung
HOP-92 NSCLC = tested on: HOP-92 NSCLC
NCI-H522 lung = tested on: NCI-H522 lung
A549/ATCC NSCLC = tested on: A549/ATCC NSCLC
786-0 renal = tested on: 786-0 renal
COLO 205 colon = tested on: COLO 205 colon
DU-145 prostate = tested on: DU-145 prostate
K-562 leukemia = tested on: K-562 leukemia
MALME-3M melanoma = tested on: MALME-3M melanoma
MDA-MB-231 breast = tested on: MDA-MB-231 breast
RXF 393 renal = tested on: RXF 393 renal
SF-268 CNS = tested on: SF-268 CNS
SF-295 CNS = tested on: SF-295 CNS
SF-539 CNS = tested on: SF-539 CNS
UACC-257 melanoma = tested on: UACC-257 melanoma
M14 melanoma = tested on: M14 melanoma

| SMILES | growth (NCI-H23 lung) | growth (NCI-H226 lung) | growth (NCI-H322M lung) | growth (HOP-62 NSCLC) | growth (NCI-H460 lung) | growth (HOP-92 NSCLC) | growth (NCI-H522 lung) | growth (A549/ATCC NSCLC) | growth (786-0 renal) | growth (COLO 205 colon) | growth (DU-145 prostate) | growth (K-562 leukemia) | growth (MALME-3M melanoma) | growth (MDA-MB-231 breast) | growth (RXF 393 renal) | growth (SF-268 CNS) | growth (SF-295 CNS) | growth (SF-539 CNS) | growth (UACC-257 melanoma) | growth (M14 melanoma) |
| --- | --- | --- | --- | --- | --- | --- | --- | --- | --- | --- | --- | --- | --- | --- | --- | --- | --- | --- | --- | --- |
| C=CC(C)(O)CCC1C(=C)CCC2C(C)(C)CCCC12C (stereo not given) | 94.2% | 105% | 98.3% | 102% | 112% | 126% | 72.4% | 77.5% | 99.6% | 123% | 104% | 97.9% | 101% | 112% | 108% | 94.5% | 99.3% | 106% | 88.1% | 111% |
| Cc1ccc2c(c1)Nc1ccc(C)cc1C2(C)C | 94.9% | 98.3% | 114% | 78.9% | 109% | 81.1% | 68% | 93.1% | 84.7% | 84.3% | 107% | 97.4% | 98.9% | 114% | 101% | 105% | 101% | 95.7% | 110% | 98.2% |
| O=C(O)c1ccc2nc(-c3ccc(OCCCCCOc4ccc(-c5nc6ccc(C(=O)O)cc6[nH]5)cc4)cc3)[nH]c2c1 | 46% | 63.4% | 91.5% | 91.9% | 109% | 100% | 92.8% | 81.7% | -20.8% (active) | 8.79% (active) | 120% | 77.6% | 173% | 105% | -11.8% (active) | 156% | 123% | 108% | 78.8% | 94.1% |
| COc1cc(NC(C)CCCN2C(=O)c3ccccc3C2=O)c2nc(C)ccc2c1OC (stereo not given) | 87.9% | 96.4% | 76.2% | 95.1% | 103% | 53.5% | 82% | 94.8% | 97.5% | 99.3% | 103% | 66.5% | 104% | 78.3% | 96.4% | 104% | 93.5% | 99.4% | 102% | 99.9% |
| CCn1c(C)nc([N+](=O)[O-])c1Sc1nc(N)nc2nc[nH]c12 | 28.8% | 44.3% | 50.9% | 24.9% | 10.7% | 54.9% | 42.6% | 53.9% | 24.6% | 67.9% | 24.4% | 17.3% | 53.2% | 42.3% | 36% | 31.3% | 23.8% | 26.7% | 39.7% | 8.02% (active) |
| CN[C@@H](CCCNC(N)=NC/C=C(/C)CCC=C(C)C)C(=O)N(C)[C@@H](CCCNC(N)=NCC=C(C)C)C(=O)N[C@H](C)[C@H](OS(=O)(=O)O)c1ccc(OS(=O)(=O)O)c(COS(=O)(=O)O)c1 | 99.9% | 89.1% | 102% | 102% | 110% | 100% | 83.9% | 89.7% | 97.1% | 108% | 108% | 110% | 117% | 95.5% | 102% | 101% | 112% | 104% | 92.5% | 105% |
| CCNc1cc(S(=O)(=O)O)ccc1C | 103% | 103% | 112% | 90.8% | 112% | 104% | 93.3% | 81.3% | 99.8% | 92.8% | 108% | 102% | 106% | 102% | 110% | 113% | 101% | 102% | 83.2% | 106% |
| CCCCCCCCN(CCCCCCCC)CC(O)c1cc(-c2ccccc2)nc2ccc(OC)cc12 (stereo not given) | 67.1% | 88.1% | 106% | 95.4% | 98.9% | 70.1% | 77.5% | 78.6% | 82.6% | 85.7% | 82.6% | 52.2% | 91.3% | 63.7% | 90.2% | 38.3% | 93.8% | 0.739% (active) | 83.2% | 24.7% |
| O=C(Nc1cccc(-n2ccc3c(NC(=O)c4ccccc4)nccc32)c1)Nc1ccc(Cl)c(C(F)(F)F)c1 | 13% | 21.7% | 39.5% | 33.4% | -0.783% (active) | 2.86% (active) | -51.5% (active) | 9.59% (active) | -14.8% (active) | -51.6% (active) | -19.3% (active) | 3.03% (active) | 33.6% | 13.7% | -41.7% (active) | 8.59% (active) | -6.24% (active) | 8.31% (active) | 46.2% | 2.96% (active) |
| CCOC(=O)n1cnc2c(Cl)ncnc21 | 245% | 113% | 109% | 136% | 108% | 95.1% | 108% | 103% | 159% | 98.9% | 106% | 106% | 113% | 101% | 104% | 111% | 101% | 93.6% | 86.4% | 101% |
| COc1cc(Nc2ncccc2C(=O)Nc2nc3ccc(F)cc3s2)cc(OC)c1OC | 55.8% | 57.2% | 90.8% | 40.9% | 74.1% | 45.1% | 50.6% | 65.6% | 22.9% | 118% | 90.4% | 97% | 78.8% | 71.4% | 139% | 90% | 15.6% | 92.9% | 86.4% | 19.1% |
| COc1ccc(C(=O)NC(=O)Nc2ccc3c(c2)NC(=O)/C3=C\c2[nH]c(C)c(CCC(=O)O)c2C)c(F)c1 | 40.4% | 45% | 50.7% | 19.8% | 17.1% | 83.5% | 26.8% | 7.84% (active) | 31.2% | 37.5% | 42.7% | 23.9% | 40.6% | 71.5% | 21.1% | 35% | 42.7% | -5.86% (active) | 14.1% | 33.2% |
| COc1ccc(OCC(O)CN2CCN(c3ccc(Cl)cc3)CC2)cc1 (stereo not given) | 228% | 86.3% | 89.6% | 103% | 93.4% | 97.9% | 74.3% | 93.2% | 151% | 95.7% | 112% | 105% | 106% | 88.1% | 98% | 105% | 92.1% | 95.5% | 81.9% | 102% |
| CCc1c(C)c2cc(-n3c(-c4ccc(OC)cc4)csc3=N)c(O)c(C)c2oc1=O | 26.7% | 56% | 54.5% | 30.4% | 11.1% | 33.5% | -46.5% (active) | 26.3% | 21.5% | 12.6% | 17.7% | 5.33% (active) | 15.3% | 13.4% | 27.8% | 16.5% | 20.8% | -0.811% (active) | 60.8% | 9.77% (active) |
| CC(=O)Nc1ccc([I+]c2ccc([N+](=O)[O-])cc2)cc1 | 84.6% | 79.9% | 94.8% | 96.4% | 104% | 90.5% | 46.5% | 98.9% | 98.3% | 63.4% | 107% | 69.3% | 43.6% | 113% | 129% | 99.4% | 118% | 101% | 90.4% | 83% |
| COc1cc(/C=C/C(=O)c2c(C)n([O-])c3cc(C)c(C)cc3[n+]2=O)cc(OC)c1OC | 72.7% | 82.8% | 67.6% | 74.6% | 35.4% | 41.5% | 33.6% | 65.9% | 23.1% | 70.1% | 50.5% | 21.7% | 86% | 67.8% | 54.2% | 79.9% | 71.7% | 80.2% | 100% | 48.7% |
